The values below come from PubChem BioAssay (NCI).

This is part of a sample that, as a whole, favours compounds with a hit. Of some 83,000 tested, about 20% had one in any assay.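 Plates (96-well) were seeded with cells, treated with compound at one concentration, and incubated for 48 hours before percent growth was determined.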 Unmarked numbers belong to inactive results. Activity calls are given as the source filed them. Rule for the calls: active = growth percent below 10; inactive = the rest.

Common to all, as to assay: NCI-60 one-dose screen, 48 h (100 = growth as untreated, 0 = no growth, -100 = all killed)
Common to all, as to settings: 10 µM unless noted

Assay [1] relates to T-47D breast.
Assay [2] concerns BT-549 breast.
Assay [3] deals with MDA-MB-435 melanoma.
Assay [4] relates to SW-620 colon.
Assay [5] concerns MCF7 breast.
Assay [6] deals with HCT-116 colon.
Assay [7] deals with HCC-2998 colon.
The test system of assay [8] is KM12 colon.

Consider `Oc1ccc([S+](c2ccc(O)cc2)c2ccc(O)cc2)cc1`, for which the growth in assay [1] is 107%; in assay [2], 107%; in assay [3], 107%; in assay [4] it was 107%; in assay [5], 98.8%; in assay [6] it was 107%. Also, the results for the growth in assay [7] and in assay [8] were 106% and 107%, respectively.
On to `CCCCCCNC(=O)Oc1ccc(/C(=C(/C)Cc2ccc(OC)cc2)c2ccc(OCCN(C)C)cc2)cc1`, for which the growth in assay [1] was 25.8%; in assay [2], 88.1%; in assay [3], 67.8%; in assay [4], 35.4%; in assay [5], 20.4%; in assay [6] it was 26.7%. Moreover, the growth in assay [7] is 52.4%; in assay [8], 56.3%.
For the compound `Cc1cc2c(-c3nc4ccccc4n3C)c(O)c(O)cc2c(O)c1-c1c(C)cc2c(-c3nc4ccccc4n3C)c(O)c(O)cc2c1O`, the growth in assay [1] is 19.3%; in assay [2] it was 20%; in assay [3] it was 34.2%; in assay [4], 54.3%; in assay [5], 19.6%; in assay [6] it was 7.37% (active). The growth was 66.5% in assay [7] and 24.7% in assay [8].
On to `C=CCN(C)C`, for which the growth was 117% in assay [1]; 101% in assay [2]; 97.1% in assay [3]; 105% in assay [4]; 101% in assay [5]; 105% in assay [6]. The growth in assay [7] is 110%; in assay [8], 108%.
With `COC(=O)CC(=O)C(=O)OC`, the growth is 99.9% in assay [1]; 101% in assay [2]; 120% in assay [3]; 104% in assay [4]; 97.6% in assay [5]; 93.4% in assay [6]. The growth in assay [7] was 104%; in assay [8] it was 106%.
Turning to `COc1ccc(/C=N/c2cc(C(C)(C)C)nn2-c2ccccc2)cc1`, the growth in assay [1] was 85.8%; in assay [2] it was 128%; in assay [3], 95.5%; in assay [4], 101%; in assay [5], 88.8%; in assay [6], 92.8%. For the same compound, the growth in assay [7] is 132%; in assay [8], 104%.
As to `COc1cc2c(c3c1c(=O)c1cccc(F)c1n3C)C=CC(C)(C)O2`, the growth is 89.2% in assay [1]; 100% in assay [2]; 94.9% in assay [3]; 113% in assay [4]; 44.6% in assay [5]; 92.8% in assay [6]. The growth in assay [7] is 101%; in assay [8], 76.6%.
For `OCCN1CCCN(CCCN2c3ccccc3Sc3ccc(C(F)(F)F)cc32)CC1`, the growth in assay [1] is 60.7%; in assay [2], 72.3%; in assay [3], -29.2% (active); in assay [4], 67.7%; in assay [5] it was 39.2%; in assay [6], 29.2%. The growth is -42.4% (active) in assay [7] and 54.7% in assay [8].
For `COc1ccc(C(=O)N2N=C(c3ccc(Br)cc3)CC2c2cn(-c3ccccc3)nc2-c2ccccc2)cc1` (centres undefined), the growth is 61.1% in assay [1]; 87.7% in assay [2]; 48.6% in assay [3]; 29.6% in assay [4]; 33.8% in assay [5]; -23.3% (active) in assay [6]. Moreover, the growth in assay [7] was 55.9%; in assay [8], 55.6%.
`CCCCCCC(=O)C(C)C`: the growth is 110% in assay [1]; 102% in assay [2]; 103% in assay [3]; 106% in assay [4]; 102% in assay [5]; 101% in assay [6]. Also, the values for the growth in assay [7] and in assay [8] were 105% and 103%, respectively.
Turning to `COc1ccc(Cn2cc3c(c2-c2ccccc2)CCc2cnoc2-3)cc1OC`, the growth is 28.3% in assay [1]; 45.8% in assay [2]; -33.9% (active) in assay [3]; 25.2% in assay [4]; 11.4% in assay [5]; 22.8% in assay [6]. For the same compound, the growth in assay [7] was 37.4%; in assay [8] it was 29.2%.
As for `N=C(N)N=Nc1ccc(NN=C(N)N)c2ccccc12`, the growth in assay [1] is 86.3%; in assay [2], 81.1%; in assay [3] it was 115%; in assay [4], 103%; in assay [5], 97.4%; in assay [6] it was 88.8%. Further, the growth in assay [7] is 106%; in assay [8], 109%.
For `COC(=O)/C(Br)=C/c1c[nH]c2ccc(Br)cc12`, the growth in assay [1] is 72%; in assay [2] it was 88.7%; in assay [3] it was 85.7%; in assay [4] it was 94.4%; in assay [5] it was 75%; in assay [6] it was 69.1%. Besides, the growth in assay [7] is 102%; in assay [8], 92%.
Turning to `CCOC(=O)C1=NN(c2ccccc2)C2=NC(=O)/C(=C\c3cn(-c4ccccc4)nc3-c3cc4ccccc4o3)C(=O)N12`, the growth is 86.6% in assay [1]; 97.4% in assay [2]; 108% in assay [3]; 91.9% in assay [4]; 75.6% in assay [5]; 89.1% in assay [6]. The growth in assay [7] was 101%; in assay [8], 97.5%.
As to `C=CN(C)S(C)(=O)=O`, the growth is 16.8% in assay [1]; 46.8% in assay [2]; -35.4% (active) in assay [3]; 19.9% in assay [4]; 4.56% (active) in assay [5]; 19.7% in assay [6]. Also, the growth in assay [7] was 53%; in assay [8] it was 33.6%.
Turning to `COc1cc(OC)c(NC(=O)n2ncc3cc(Nc4ncnc5ccccc45)ccc32)cc1Cl`, the growth in assay [1] was 97.3%; in assay [2] it was 78.1%; in assay [3], 105%; in assay [4], 116%; in assay [5], 98.1%; in assay [6] it was 101%. Also, the growth in assay [7] is 89.7%; in assay [8], 104%.
Turning to `COc1ccc(-c2cn3ccnc3c(-c3ccc4ncn(C5CCCCC5)c4c3)n2)cc1`, the growth in assay [1] was -8.6% (active); in assay [2] it was 31.1%; in assay [3] it was -18.6% (active); in assay [4], 22.2%; in assay [5], 19.8%; in assay [6] it was 8.72% (active). Moreover, the growth in assay [7] was 37.4%; in assay [8], 16.8%.
For `COc1ccc(C(=O)c2no[n+]([O-])c2C(=O)c2ccc(OC)cc2)cc1`, the growth in assay [1] is 24.7%; in assay [2], 50.3%; in assay [3], 44.3%; in assay [4], -82.9% (active); in assay [5], 30.9%; in assay [6], -98.1% (active). Besides, the values for the growth in assay [7] and in assay [8] were 110% and 102%, respectively.
`COc1ccc2oc(=O)cc(CN3C(=O)S/C(=C\c4ccc(Cl)cc4)C3=O)c2c1`: the growth in assay [1] is 86.6%; in assay [2], 91.5%; in assay [3], 105%; in assay [4], 108%; in assay [5], 86.9%; in assay [6], 84.8%. Moreover, the growth in assay [7] is 104%; in assay [8], 96.1%.
Take `COc1ccc(/C=C2\CCCC3=C2N=C2SC=NN2C3c2ccc(OC)c(OC)c2)cc1OC` (centres undefined): the growth is 52.5% in assay [1]; 38.5% in assay [2]; 18.2% in assay [3]; 29.7% in assay [4]; 22.6% in assay [5]; 8.93% (active) in assay [6]. Moreover, the growth in assay [7] was 57.1%; in assay [8], 28.2%.
With `Cc1sc(NC(=O)c2ccc(C(C)(C)C)cc2)c(C(=O)O)c1C`, the growth in assay [1] is 87.5%; in assay [2] it was 88.8%; in assay [3] it was 96.1%; in assay [4], 60%; in assay [5], 62.2%; in assay [6], 45.3%. The growth in assay [7] is 71.2%; in assay [8], 28.8%.
Take `CCOC(=O)c1c(C)oc2ncnc(Nc3ccc(NC(=O)Nc4cccc(Cl)c4)cc3)c12`: the growth in assay [1] is 1.99% (active); in assay [2], 61.6%; in assay [3], 65.8%; in assay [4] it was 88.7%; in assay [5], 43.3%; in assay [6], 50.8%. Besides, the results for the growth in assay [7] and in assay [8] were 105% and 61%, respectively.
As to `COc1ccc(CNCCCN2C(=O)c3ccc4c5c(ccc(c35)C2=O)C(=O)N(CCCNCc2ccc(OC)c(OC)c2OC)C4=O)c(OC)c1OC`, the growth in assay [1] is -40.1% (active); in assay [2] it was -90.5% (active); in assay [3] it was -87.5% (active); in assay [4] it was -94.6% (active); in assay [5], -85% (active); in assay [6] it was -71.2% (active). Moreover, the results for the growth in assay [7] and in assay [8] were -92.8% (active) and -89.9% (active), respectively.
With `COC(=O)c1cc(=O)nc(N/N=C/c2ccccc2O)s1`, the growth in assay [1] is 73.1%; in assay [2], 94.7%; in assay [3], 100%; in assay [4], 106%; in assay [5], 5.18% (active); in assay [6], 58.7%. Further, the growth in assay [7] was 89.1%; in assay [8], 95.3%.
Turning to `O=C(/C=C/c1c[nH]c2ccccc12)c1cc2ccccc2o1`, the growth in assay [1] was 82.8%; in assay [2], 79.6%; in assay [3] it was 92.1%; in assay [4], 95.2%; in assay [5], 65.9%; in assay [6], 62%. The growth in assay [7] was 105%; in assay [8] it was 75.7%.
Take `CCCC(=O)NNc1[nH]c(-c2cc(OC)c(OC)c(OC)c2)cc1C(=O)OCC`: the growth in assay [1] was 82.1%; in assay [2], 100%; in assay [3] it was 101%; in assay [4] it was 109%; in assay [5], 117%; in assay [6], 93%. For the same compound, the growth in assay [7] was 95.3%; in assay [8], 125%.
As to `COC(=O)C(N)CC(C)C` (centres undefined), the growth in assay [1] was 92%; in assay [2] it was 97.9%; in assay [3], 106%; in assay [4], 103%; in assay [5], 98.3%; in assay [6], 93.5%. For the same compound, the figures for the growth in assay [7] and in assay [8] were 111% and 93.8%, respectively.
In the case of `O=C(CCl)c1ccc2c(c1)CCCC2`, the growth was 87.9% in assay [1]; 83.5% in assay [2]; 111% in assay [3]; 82.6% in assay [4]; 86.5% in assay [5]; 84.2% in assay [6]. The growth in assay [7] is 111%; in assay [8], 107%.
